DT40 TDP1 no CPT: qHTS for Inhibitors of human tyrosyl-DNA phosphodiesterase 1 (TDP1): qHTS in cells in absence of CPT; Potency, µM (series often up to 46.2 µM), actives largely listed as inhibitors; DT40 Tdp1-/- hTDP1 cells, no CPT, ATP luminescence, 48 h; 420,000 compounds, 15% hits; AID 686978, 2013; note: nearly all actives have a fitted effect of over 55% in size
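Chicken DT40 Tdp1-/- cells complemented with human TDP1, screened without camptothecin (DMSO vehicle only), 400 cells/well. Compounds pin-transferred, cells incubated at 37 °C for at least 48 hr. Growth read as ATP-dependent luminescence (CellTiter-Glo, 30 min at RT).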
RORg inh: ROR gamma (mouse) transcription inhibition; 310,000 compounds, 5.4% hits; Potency, µM (series often up to 53.6 µM), usual class: inhibitors; Drosophila S2 Gal4-RORgamma UAS-luciferase reporter, 20 h; P51450; note: nearly all actives have a fitted effect of over 60% in size
Target sequence (P51450 whole entry, looked up, the tested form may be a part): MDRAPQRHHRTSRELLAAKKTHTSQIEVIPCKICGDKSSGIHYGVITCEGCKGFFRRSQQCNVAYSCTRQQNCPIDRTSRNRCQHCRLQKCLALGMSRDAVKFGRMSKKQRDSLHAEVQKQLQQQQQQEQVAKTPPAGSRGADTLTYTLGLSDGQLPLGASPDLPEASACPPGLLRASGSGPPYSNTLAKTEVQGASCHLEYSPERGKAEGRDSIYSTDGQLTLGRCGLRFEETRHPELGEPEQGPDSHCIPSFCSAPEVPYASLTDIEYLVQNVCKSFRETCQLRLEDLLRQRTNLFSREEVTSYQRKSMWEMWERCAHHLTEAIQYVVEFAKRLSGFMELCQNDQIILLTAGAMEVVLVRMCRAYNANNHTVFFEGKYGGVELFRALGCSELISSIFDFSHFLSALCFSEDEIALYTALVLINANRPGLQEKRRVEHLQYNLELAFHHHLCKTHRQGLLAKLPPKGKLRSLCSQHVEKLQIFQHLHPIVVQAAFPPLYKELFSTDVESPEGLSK
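Schneider cells (Drosophila), stable Gal4 DBD–ROR gamma + UAS-luc; 1 hr cmpd preincubation; Cu2+ induction 700 uM final; 20 hr ambient; luminescence.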
Gal4-VP16 FLuc: counter-screen for ROR gamma inhibitors: Gal4-VP16 reporter. Drosophila S2 Gal4-VP16 UAS-luciferase, luminescence, 20 h. Potency, µM (highest dose often 53.6 µM), most hits filed as inhibitors. 310,000 compounds, 3.5% hits. AID 2546;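 note: Gal4-VP16 expression switched on by copper sulfate through the metallothionein promoter; nearly all actives have a fitted effect of over 50% in size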
ELG1 repair inh: inhibitors of ELG1-dependent DNA repair in HEK293T cells; AID 504467; Potency, µM (highest dose often 46.1 µM), hits mostly inhibitors; HEK293T ELG1-luciferase reporter, luminescence, 16 h; DNA damage induced by 5-fluorouridine; 330,000 compounds, 2.3% hits; note: nearly all actives have a fitted effect of over 55% in size
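HEK293T cells expressing luciferase-tagged ELG1 (2,000/well) received 5-Fluorouridine plus compound or DMSO for 16 hr at 37 °C. Luciferase was read by ONE-Glo luminescence after 30 min at room temperature.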
DT40 TDP1 CPT: growth inhibition of DT40 Tdp1-/-;hTDP1 cells with camptothecin (screen for TDP1 inhibitors) | chicken DT40 Tdp1-/-;hTDP1 cells + 20 nM CPT, ATP luminescence, 48 h | Potency, µM (doses to about 46.2 µM), usual class: inhibitors | 420,000 compounds, 12% hits; note: nearly all actives have a fitted effect of over 55% in size
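Chicken DT40 Tdp1-/- cells stably complemented with human TDP1 were seeded at 400 cells/well in medium containing 20 nM camptothecin, exposed to pin-transferred compounds, and grown at 37 °C for at least 48 hr. Viability was read as ATP luminescence.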
IL1B secr inh: inflammasome signaling inhibition, IL-1 beta readout; THP-1 LPS/ATP IL-1B secretion, AlphaLISA, 16 h; stronger effect = lower value; activity change, % at 57.5 µM; 360,000 compounds, 4.7% hits; in the data active = activity change below about -50%; inconclusive = mostly about -30% to -49%
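Secreted IL-1B measured by AlphaLISA bead assay after 16 h compound exposure of THP-1 cells; compounds (final up to 57.5 uM) added 1 h before LPS (250 ng/mL) and ATP (1.25 mM) stimulation; lower signal means less secretion.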
Large screens that a line does not name were inactive. Only some compounds are listed: those with a hit (about 21% of all), similar ones and a draw of the others. Unless noted, calls come from the whole dose curve; as a rule, active = well fitted curve in the direction sought with a large enough effect; inconclusive = small, poorly fitted or top-dose-only effect, or another doubt; inactive = no such curve, though single readings can be large; an effect the other way counts as inactive or inconclusive.

Cc1cc(C)cc(N(CC(=O)N/N=C/c2ccncc2)S(=O)(=O)c2ccccc2)c1	IL1B secr inh -54
CCOc1ccc(C(=O)Nc2ccc(-c3cc4ccccc4oc3=O)c(C)c2)cc1[N+](=O)[O-]	DT40 TDP1 no CPT 12µM, ELG1 repair inh inconclusive, DT40 TDP1 CPT 13µM
CCCS(=O)(=O)Nc1ccc(N2CCCCC2)c(S(=O)(=O)Nc2ccccc2OC)c1	DT40 TDP1 no CPT 16µM, DT40 TDP1 CPT inconclusive (no result: RORg inh, Gal4-VP16 FLuc)
COC(=O)[C@]12CCCCC=C1N(Cc1cccc3ccccc13)C(=O)[C@H](CC(=O)N1CCN(C(=O)C3CC3)CC1)C2	DT40 TDP1 no CPT 20.6µM, DT40 TDP1 CPT inconclusive (no result: RORg inh, Gal4-VP16 FLuc, ELG1 repair inh)
CCOC(=O)/C(C#N)=C/c1c(N2CCN(C)CC2)nc2c(C)cccn2c1=O	none
COCC(=O)N1C[C@H]2CON(C)[C@H]2C[C@H]1c1cccc(-c2ccccc2)c1	none (no result: RORg inh, Gal4-VP16 FLuc, ELG1 repair inh)
O=C(NCC1Cc2cccc(-c3ncccn3)c2O1)C1CCOC1 (stereo not drawn)	none (no result: RORg inh, Gal4-VP16 FLuc, ELG1 repair inh, IL1B secr inh)
COc1ccc(N=C(NN)c2ccc3ccccc3n2)cc1	DT40 TDP1 no CPT inconclusive, RORg inh 10µM, Gal4-VP16 FLuc inconclusive, ELG1 repair inh inconclusive
COc1ccc(C(=O)C2CCCN(Cc3cnc(N4CCCC4)s3)C2)cc1OC (stereo not drawn)	DT40 TDP1 no CPT inconclusive
OC(COc1cccc2ccccc12)CN1CCN(c2ccccc2Cl)CC1 (stereo not drawn)	DT40 TDP1 no CPT inconclusive, DT40 TDP1 CPT 18µM
CCCCCC(=O)Nc1cccc(C2=NOC3(C2)C[C@@H](C(N)=O)N(C(=O)c2cc([N+](=O)[O-])cc([N+](=O)[O-])c2)C3)c1 (stereo partly drawn)	DT40 TDP1 no CPT inconclusive, DT40 TDP1 CPT inconclusive
O=C(c1ccco1)N1N=C(C2CCCCC2)CC1(O)C(F)(F)F (stereo not drawn)	none
Cc1cccc(N(Cc2cc3ccccc3[nH]c2=O)C(=O)c2cccs2)c1	DT40 TDP1 no CPT 23.1µM, DT40 TDP1 CPT inconclusive, IL1B secr inh inconclusive
Cc1ccc(-c2n[nH]c3c2C(c2ccc(C(C)(C)C)cc2)NC3=O)cc1 (stereo not drawn)	none (no result: RORg inh, Gal4-VP16 FLuc, ELG1 repair inh, IL1B secr inh)
CSc1nc(SCC(=O)O)c2c3c(sc2n1)COC(C)(C)C3	ELG1 repair inh inconclusive
O=C(N/N=C/c1ccccc1O)c1cc[n+]([O-])cc1	DT40 TDP1 no CPT 29µM, RORg inh inconclusive, DT40 TDP1 CPT 15µM
COc1ccc(OCc2nc3ccc(S(=O)(=O)Nc4ccccc4Cl)cc3[nH]2)cc1	DT40 TDP1 no CPT inconclusive, RORg inh inconclusive, DT40 TDP1 CPT inconclusive, IL1B secr inh -51
CCOC(=O)C1CCCN(C(c2ccccn2)c2c(C)[nH]c3ccccc23)C1 (stereo not drawn)	RORg inh 12.6µM
CC(C)N=C1NN=C(c2ccc(Cl)c(Cl)c2)CS1	DT40 TDP1 no CPT inconclusive, RORg inh 10µM, Gal4-VP16 FLuc inconclusive, ELG1 repair inh inconclusive, DT40 TDP1 CPT inconclusive, IL1B secr inh -74
COc1ccc(NC(=O)CNC(=O)CC23CC4CC(CC(C4)C2)C3)c(OC)c1	DT40 TDP1 no CPT inconclusive, DT40 TDP1 CPT inconclusive (no result: RORg inh, Gal4-VP16 FLuc)
Cc1ccc(N2C(=O)C3C4C=CC(CNC(=S)Nc5cccc(Cl)c5)(O4)C3C2=O)cc1 (stereo not drawn)	DT40 TDP1 no CPT 15µM, RORg inh inconclusive, Gal4-VP16 FLuc 13µM, DT40 TDP1 CPT inconclusive
O=C(NCc1ccccc1)C(=O)Nc1nc(C23CC4CC(CC(C4)C2)C3)cs1	DT40 TDP1 no CPT inconclusive, RORg inh 7.94µM, Gal4-VP16 FLuc 7.08µM, ELG1 repair inh inconclusive, DT40 TDP1 CPT 23.1µM
CC1(C)CC(=O)C=C(Nc2ccc(Cl)cc2)C1	IL1B secr inh inconclusive
Cc1noc(C)c1C(=O)OCC(=O)c1c[nH]c2ccccc12	none
COc1ccc(NCc2nnc(SCC(=O)Nc3ccccc3)n2C)cc1	none
Cc1ccsc1C(=O)N1CCN(c2ncc(C(F)(F)F)cc2Cl)CC1	DT40 TDP1 no CPT 15µM, DT40 TDP1 CPT 12µM (no result: RORg inh, Gal4-VP16 FLuc, ELG1 repair inh)

Screening data (PubChem BioAssay)
